# In PubChem BioAssay (Tox21):
# Records with an inconclusive call do not appear. A call without a number means that no potency is given here. A number with no mark means an inactive call. The source made the active and inactive calls. Calls come from the whole dose curve; as a rule, active = well fitted cell-killing curve with a large enough effect in the repeat runs; inconclusive = weak or mixed curves, or effect the other way; inactive = flat fitted curve, though single readings scatter.
# Experiment: cAMP Responsive Elements (CRE) small molecule agonists, cell-based qHTS assay: qHTS cell viability counter screen (AID 2060914); note: nearly all actives have a fitted effect of over 50% in size
# Settings: CRE-bla HEK293T viability, CellTiter-Glo luminescence, 5 h; series mostly up to 92.4 µM
# Method in brief: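 Cytotoxicity was measured as ATP luminescence (CellTiter-Glo, 30 min at room temperature) in the same wells as the CRE-bla FRET read-out. HEK293T CRE-bla cells had 3 h compound exposure at 37C/5% CO2.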
# Potency is the fitted concentration of half-maximal effect.
SMILES,Potency,"activity change, negative = cytotoxicity"
C/C=C/c1ccc2c(c1)OCO2,inactive,–
O=c1[nH]c2cc(Cl)ccc2n1C1CCNCC1,inactive,–
c1ccc(C2CC2)c(OCC2=NCCN2)c1,inactive,–
CCC(=O)C(CCN(C)C)(c1ccccc1)c1ccccc1,inactive,–
O=[N+]([O-])c1ccccc1,inactive,–
O=c1[nH]c2ccccc2n1C1CCN(CCCC(c2ccc(F)cc2)c2ccc(F)cc2)CC1,inactive,–
CCOC(=O)C1(c2ccccc2)CCN(CCC(C#N)(c2ccccc2)c2ccccc2)CC1,inactive,–
CCC(C)c1ccc(O)cc1 (stereo not given),inactive,–
CC(C)(C)c1ccc(CSc2cnn(C(C)(C)C)c(=O)c2Cl)cc1,inactive,–
CC(COc1ccc(Oc2ccccc2)cc1)Oc1ccccn1 (stereo not given),inactive,–
C=CC(=C)C,inactive,–
Cc1ccc(C(=O)Cl)cc1,inactive,–
CCOC(=O)C(Cl)C(C)=O (stereo not given),inactive,–
O=C(NCO)NCO,inactive,–
COc1ccc(N)cc1,inactive,–
CCc1cccc(C)c1N(C(=O)CCl)C(C)COC (stereo not given),inactive,–
Oc1cccc(Cl)c1,inactive,–
Cc1cccc(C)c1N,inactive,–
CCCCCOC(=O)c1ccccc1C(=O)OCCCCC,inactive,–
C1CN2CCN1CC2,inactive,–

SMILES,Potency,"activity change, negative = cytotoxicity"
CC(C)(Cl)[N+](=O)[O-],inactive,–
COP(=S)(OC)Oc1c(Cl)cc(C)cc1Cl,inactive,–
O=[N+]([O-])c1cc(C(F)(F)F)c(Cl)c([N+](=O)[O-])c1Nc1ncc(C(F)(F)F)cc1Cl,77 µM (active),–
O=S(=O)(O)OOS(=O)(=O)O,inactive,–
C[C@]12CCC(=O)C=C1CC[C@@H]1[C@@H]2CC[C@]2(C)C(=O)CC[C@@H]12,inactive,–
CN1C(=O)CN=C(c2ccccc2)c2cc([N+](=O)[O-])ccc21,inactive,–
Clc1cc2c(cc1Cl)Oc1cc(Cl)c(Cl)cc1O2,–,1.6% [at 0.349 µM]
O=c1nc(O)n(Cl)c(=O)n1Cl,inactive,–
O=C(CCCN1CCC2(CC1)C(=O)NCN2c1ccccc1)c1ccc(F)cc1,inactive,–
CCN(CC)C1CCCCC1,inactive,–
CC(C)C#N,inactive,–
CCOP(=S)(OCC)SCCS(=O)(=O)CC,inactive,–
C[C@H]1CCCC(=O)CCC/C=C/c2cc(O)cc(O)c2C(=O)O1,inactive,–
Cn1sc(Cl)cc1=O,inactive,–
CSCCCN=C=S,inactive,–
CCCCN=C=O,inactive,–
CCCCCCCCCCCCN(C)C,inactive,–
O=C(O)C(Br)Br,inactive,–
CCOC(=O)c1cncn1C(C)c1ccccc1 (stereo not given),inactive,–
CCOP(=S)(OCC)Oc1cc(C)nc(C(C)C)n1,inactive,–
